# Shown are actives, neighbours in structure and some others; about 1.7% of the full set was active somewhere.
# Smad3 FoxH1 inh: Smad3/FoxH1 peptide binding inhibitors, primary screen, biochemical, TR-FRET; Mothers against decapentaplegic homolog 3 (Homo sapiens), P84022; TR-FRET Smad3/Dy647-FoxH1 peptide binding, europium anti-His; inhibition, % at 25 µM; 88,000 tested, 0.29% active;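 active means compounds that reduce the energy-transfer binding signal between the protein and its labelled peptide by more than half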;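 further: 0% = Smad3 plus labelled peptide maximal FRET and 100% = peptide-only background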
# Target sequence (P84022 whole entry, looked up): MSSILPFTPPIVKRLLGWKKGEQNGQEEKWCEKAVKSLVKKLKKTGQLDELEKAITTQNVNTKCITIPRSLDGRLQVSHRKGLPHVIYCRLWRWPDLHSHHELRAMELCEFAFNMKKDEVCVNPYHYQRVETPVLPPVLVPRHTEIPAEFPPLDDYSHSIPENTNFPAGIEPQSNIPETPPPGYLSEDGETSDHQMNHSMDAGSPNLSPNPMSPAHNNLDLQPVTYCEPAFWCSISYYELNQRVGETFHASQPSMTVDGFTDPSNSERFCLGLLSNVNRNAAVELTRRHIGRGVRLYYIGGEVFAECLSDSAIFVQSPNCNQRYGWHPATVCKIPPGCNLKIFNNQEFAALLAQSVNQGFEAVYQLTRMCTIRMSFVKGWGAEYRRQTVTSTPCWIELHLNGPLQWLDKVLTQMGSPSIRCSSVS
# Measles CPE: compounds protecting cells from measles virus cytopathic effect, primary screen, measles RdRp inhibitor project, single point, MLSMR library, absorbance; Measles virus-infected cells, CPE protection; protection (pct of control), % at 4 µM; 140,000 tested, 1.5% active; in the data active means protection mostly above about 24%, no sharp cut-off; inactive means mostly below about 26%
# MT1-MMP txn act: MT1-MMP promoter reporter activation – cell-based, luciferase luminescence, primary screen. 86,000 tested, 0.16% active. activation factor at 10 µM. HT1080 MT1-MMP promoter luciferase reporter, overnight; hits give high values;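 active means activation factor of at least 2 for MT1-MMP transcription at 10 µM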
# * marks the source's active call; other numbers are inactive results; . = no result given.
SMILES,Smad3 FoxH1 inh,Measles CPE,MT1-MMP txn act
CC1CN(CC(O)COc2ccc(C(=O)c3ccccc3)cc2)CC(C)O1 (stereo not given),0,5,1.1
CN(C)CCCCOc1ccccc1-c1ccccc1,.,10,.
CNCc1ccccc1Sc1ccc(OC)c(OC)c1,.,40*,.
NC(=O)C/C=C/CC(N)=O,2,.,.
CCCn1c(N)c(Br)c(=O)[nH]c1=O,.,45*,.
CC(C)CCNC(=O)C(c1cccnc1)N(CCc1ccccc1)C(=O)Cn1nnc2ccccc21 (stereo not given),55*,5,1.1
COc1ccc2c(c1)O[C@@H](c1cccc(C(F)(F)F)c1)[C@H](O)C2=O,.,7,.
CC(=O)N1CC=CC1(CC(C)C)C(=O)NCc1ccc(C)o1 (stereo not given),.,.,1
Cc1ccc(NC(=O)c2cn(-c3cccc(C)n3)cn2)cc1,.,4,.
COc1ccc(C(C)=O)cc1CSc1nncn1-c1ccccc1,.,27,.
CCc1cc2c3c(c1)C1(C(=O)N3C(C)(C)CC2C)C(C#N)=C(N)N2C(=C1C#N)Nc1ccccc12 (stereo not given),.,10,.
CON1C(=O)C(=O)N(OC)C2CCCCCC21 (stereo not given),.,45*,.
Cc1cccc(NC(=O)C2C3C=CC(C4CC34)C2C(=O)O)c1 (stereo not given),1,49*,1.2
O=C(CN(Cc1ccco1)C(=O)CNS(=O)(=O)c1ccc(F)cc1)NCCc1ccccc1,4,39*,1.1
COCCn1c(SCC(=O)N2CCc3ccccc3C2)nc2ccccc2c1=O,.,32*,.
NC(=O)C[C@@H](N)c1nn[nH]n1,4,.,.
C/C(=N\NC1=NCCN1)c1cn(C2=NCCN2)nc1C,93*,.,.
Cc1ccc(/C=N/NC(=O)C(C)Oc2ccccc2[N+](=O)[O-])s1 (stereo not given),.,25,.
c1ccc([C@H](CCN2CCCC2)c2ccccn2)cc1,-8,.,.
C=CCn1c(SCC(=O)N2CC(=O)Nc3ccccc32)nc2scc(-c3cccs3)c2c1=O,10,81*,1.1
Cc1ccc(-n2c(C)cc(C(=O)CSc3n[nH]c(N)n3)c2C)cc1,12,8,1.6
Cn1c(CO)c(-c2ccccc2)c2cc([N+](=O)[O-])ccc21,.,37*,.
Cn1c(=O)n(C)c2cc(/C=N/NC(=O)c3ccc(Cl)cc3Cl)ccc21,.,28,.
CC1=C(C(=O)OCc2ccccc2)C(c2ccccc2OC(=O)c2cccs2)NC(=O)N1CCCC(=O)O (stereo not given),.,.,1.2
CCCC(c1nnnn1Cc1ccco1)N1CCN(C(=O)c2ccco2)CC1 (stereo not given),-14,44*,0.9
SMILES,Smad3 FoxH1 inh,Measles CPE,MT1-MMP txn act
O=C(O)c1ccc2c(=O)n3c(nc2c1)/C(=C/c1ccccc1C(F)(F)F)CCCC3,.,17,.
S=C(S)NCCCn1ccnc1,11,.,.
O=P(O)(O)O[C@@H]1O[C@H](CO)[C@@H](O)[C@H](O)[C@H]1O,5,.,.
CCOC(=O)c1sc(NS(=O)(=O)c2ccccc2Cl)nc1C,-3,3,1.1
O=C(c1ccco1)N1CCN(C(=O)C2CCCc3c2[nH]c2ccc(Cl)cc32)CC1 (stereo not given),-2,82*,1.5
O=C(O)CC(NC(=O)OCc1ccccc1)c1ccccc1 (stereo not given),1,20*,1.1
CC(=O)Oc1ccc(C(=O)Nc2ccccc2C(=O)NCC(C)C)cc1,.,54*,.
COC(=O)c1ccc(C)c(NC(=O)CCc2ccc(OC)cc2)c1,.,9,.
CCCS(=O)(=O)n1nc(-c2ccc(C)cc2)cc1N,7,21,.
CCCN(CC(=O)Nc1cc(Cl)ccc1Cl)C(=O)/C=C/c1ccco1,.,15,.
N#Cc1cc2c(nc1SCc1cccnc1)CCC2,0,19,0.9
O=C(O)C1CCCN1C(=O)Nc1ccc(Cl)cc1 (stereo not given),.,26*,.
Nc1nc(SCc2ccccc2Cl)cc(C(=O)O)n1,6,.,.
CCOc1cc(CNc2ccc(OC)cc2)cc(Br)c1OCC(=O)NC(C)(C)C,.,5,.
CCCC1(C(=O)OC)C=C2C(=C(C(C)C)C(=O)C2C)CN1 (stereo not given),.,.,1.1
Cc1cc2c(c(=O)o1)C(C13C=CC(CC1)C3)C(C#N)=C(N)O2 (stereo not given),-2,31*,1
CC(=O)Nc1sc2c(c1C#N)CCCCC2,-3,8,1.2
CC(=O)N1CC=CC1(CC(C)C)C(=O)O (stereo not given),.,.,0.9
CSc1nnc2c3ccccc3n(Cc3ccccc3)c2n1,-6,6,1
c1coc(-c2nnc3sc(Cc4cccs4)nn23)c1,12,41,0.9
O=C(O)c1[nH]c2ccc(Cl)cc2c1CC(=O)N1CCN(C(=O)c2ccco2)CC1,0,5,1.1
CCc1ccc(C2CC(c3ccc(Cl)cc3)=NNC2=O)cc1 (stereo not given),-4,3,1.2
O=c1[nH]c(=O)n(CCO)c2nnn(Cc3ccccc3)c12,5,30*,0.9
CC[N+](C)(CC)CCN1C(=O)c2ccccc2S1(=O)=O,21,.,.
CCCC/C=C/C(NC(=O)C(C)(C)C)c1ccccc1 (stereo not given),.,.,1.2
SMILES,Smad3 FoxH1 inh,Measles CPE,MT1-MMP txn act
Cc1cc2occ(CC(=O)Nc3nnc(C4CC4)s3)c2cc1C,.,3,.
Cc1ccc(OCC(=O)N/N=C/c2ccco2)cc1,19,16,1.1
CCSc1nnc(NC(=O)C(C)Sc2nc3ccccc3[nH]2)s1 (stereo not given),.,13,.
Cc1ccc(C(=O)Nc2sc3c(c2C#N)CCCCC3)cc1C,1,17,2.3*
O=C(NC(=S)Nc1ccccc1)c1ccc(-c2ccccc2)cc1,.,6,.
O=C(O)c1ccccc1Nc1ccc([N+](=O)[O-])cc1,.,83*,.
O=C(CN(Cc1ccccc1)S(=O)(=O)c1ccccc1)N1CCOCC1,-5,38*,1.1
Cc1cc(C)c2c(c1)cc(C)c1nnc(SCC(=O)Nc3ccc(S(=O)(=O)N4CCCCC4)cc3)n12,.,50*,.
CCOc1c2ccc(C(=O)NCc3ccc(C(F)(F)F)cc3C(F)(F)F)cc2nn1C,.,1,.
COc1nnc(-c2ccc(N3CCCCC3)c(NC(C)=O)c2)c2ccccc12,18,11,1.1
CC(=O)Nc1ccc(OCC(O)CN2C(C)(C)CC(O)CC2(C)C)cc1 (stereo not given),.,4,.
CCNC(=O)C(Sc1ccccc1)c1ccccc1 (stereo not given),11,30*,1.1
S=C(Nc1ccccc1)Nc1nc2ccccc2n1CCOc1ccccc1,.,26*,.
O=C(NCCc1nc2ccccc2[nH]1)/C(=C/c1ccc2c(c1)OCO2)NC(=O)c1ccc(Cl)cc1Cl,.,18,.
C/C(=N\NC(=O)CSCc1ccccc1Br)c1cccc([N+](=O)[O-])c1,.,9,.
CCC(=O)[C@@H](c1ccccc1)c1ccccn1,-7,.,.
Nc1c(N2CCCC2)cc(Cl)c2nonc12,58*,12,1.1
COc1cc(C(=O)NCCN2CCOCC2)cc(OC)c1OC,5,8,1.1
COC(=O)N/N=C/c1c(C)c(C(=O)c2ccc(F)cc2)n2ccccc12,.,24,.
CCCN(CCC)C(=O)CC(c1ccccc1)c1cc(C)ccc1O (stereo not given),-16,9,0.9
Cc1cccc(C)c1Nc1nnc(SC(C)C(=O)Nc2c(C)n(C)n(-c3ccccc3)c2=O)s1 (stereo not given),.,30,.
CCCCn1c(NCc2ccccc2NS(=O)(=O)c2ccc(C)cc2)nc2ccccc21,.,4,.

# Bioassay records: PubChem, several laboratories
